# Results: PubChem BioAssay (NCI)
# This is part of a sample that, as a whole, favours compounds with a hit. Of some 79,000 tested, about 15% had one in any assay. Values without a mark were called inactive. Activity calls are given as the source filed them. Cut-off read from the data, not from the text of the source: active = growth inhibition above about 70%; inactive = the rest.
# How the values were obtained:
# [1] = NCI Yeast Anticancer Drug Screen. Data for the mlh1 strain (AID 171);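 note: 0% = growth of vehicle-treated control cultures of the same strain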; conditions: S. cerevisiae mlh1 strain growth inhibition, hits give high values
# Summary of the method: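 Yeast screen: mutant strain plus compound, growth scored against vehicle control wells.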
# [2] = NCI Yeast Anticancer Drug Screen. Data for the sgs1 strain (AID 173);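 note: 0% = growth of vehicle-only control cultures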; conditions: S. cerevisiae sgs1 mutant, hits give high values
# Summary of the method: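 Inhibition of yeast growth served as the measure. The mutant strain was treated with each compound, and growth was normalised to cultures receiving vehicle alone.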
# [3] = NCI Yeast Anticancer Drug Screen. Data for the mlh1 rad18 strain (AID 175); conditions: S. cerevisiae mlh1 rad18 strain growth inhibition, hits give high values
# Summary of the method: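 Compound-treated yeast growth, normalised to vehicle controls. Strain bears defined DNA repair mutations.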
# [4] = NCI Yeast Anticancer Drug Screen. Data for the rad18 strain (AID 177); conditions: S. cerevisiae rad18 mutant growth inhibition, hits give high values
# Summary of the method: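 Inhibition values reflect reduced yeast growth compared with vehicle-treated controls, using a strain engineered with a DNA damage repair defect.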
# [5] = NCI Yeast Anticancer Drug Screen. Data for the rad52 strain (AID 147);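 note: 0% = growth of vehicle-treated control cultures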; conditions: S. cerevisiae rad52 mutant growth inhibition, hits give high values
# Summary of the method: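 Genetically altered yeast (DNA damage repair defect) treated with compound; inhibition calculated relative to vehicle.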
# [6] = NCI Yeast Anticancer Drug Screen. Data for the wt1 strain (AID 149);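 note: 0% = growth of vehicle-treated wt1 cultures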; conditions: S. cerevisiae wt1 strain (SPY 50644) growth inhibition, hits give high values
# Summary of the method: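 wt1 strain grown with compound or vehicle; inhibition taken from the growth difference.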
# [7] = NCI Yeast Anticancer Drug Screen. Data for the rad50EPP+ strain (AID 151);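 note: 0% = growth of vehicle-treated control cultures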; conditions: S. cerevisiae rad50 mutant strain, hits give high values
# Summary of the method: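 Strain rad50EPP+; compound exposure; % growth inhibition vs vehicle.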
# [8] = NCI Yeast Anticancer Drug Screen. Data for the rad50 strain (AID 155);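 note: 0% = growth of vehicle-only cultures of the same strain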; conditions: S. cerevisiae rad50 strain growth inhibition, hits give high values
# Summary of the method: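 DNA repair mutant yeast, compound exposure, growth read-out; inhibition is taken relative to vehicle.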
# [9] = NCI Yeast Anticancer Drug Screen. Data for the mec2-1 strain (AID 157); conditions: S. cerevisiae mec2-1 strain, hits give high values
# Summary of the method: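 Cells of the genetically defined mec2-1 yeast strain are incubated with test compound. Inhibition of growth is calculated against vehicle-treated controls.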
# [10] = NCI Yeast Anticancer Drug Screen. Data for the rad14 strain (AID 159);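 note: 0% = growth of vehicle-treated control cultures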; conditions: S. cerevisiae rad14 strain growth inhibition, hits give high values
# Summary of the method: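 DNA repair-defective yeast, compound-exposed; % growth inhibition derived by comparison with vehicle-treated controls.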
# [11] = NCI Yeast Anticancer Drug Screen. Data for the sgs1 mgt1 strain (AID 161);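 note: 0% = growth of cultures given vehicle only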; conditions: S. cerevisiae sgs1 mgt1 strain, hits give high values
# Summary of the method: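 Test agents were incubated with a DNA-repair-mutant yeast strain. Growth was then read and compared against vehicle-treated controls.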
# [12] = NCI Yeast Anticancer Drug Screen. Data for the CLN2oe strain (AID 163);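 note: 0% = growth of vehicle-only control cultures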; conditions: S. cerevisiae CLN2oe strain, hits give high values
# Summary of the method: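 Strain altered in cell-cycle control, incubated with compound; growth compared to solvent-treated controls.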
# [13] = NCI Yeast Anticancer Drug Screen. Data for the cln2 rad14 strain (AID 165);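 note: 0% = growth equal to vehicle treated cultures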; conditions: S. cerevisiae cln2 rad14 strain, hits give high values
# Summary of the method: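 The screen exposed genetically defined yeast (cln2 rad14) to test compounds and scored growth inhibition relative to vehicle-treated controls.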
# [14] = NCI Yeast Anticancer Drug Screen. Data for the bub3 strain (AID 167); conditions: S. cerevisiae bub3 mutant strain, hits give high values
# Summary of the method: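 In this screen, a yeast mutant lacking normal mitotic checkpoint function is challenged with compound. Relative growth versus vehicle gives the inhibition value.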
# [15] = NCI Yeast Anticancer Drug Screen. Data for the wt2 strain (AID 169);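 note: 0% = growth of vehicle-treated yeast cultures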; conditions: S. cerevisiae wt2 strain growth inhibition, hits give high values
# Summary of the method: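 Steps: yeast strain treated with compound; growth recorded; inhibition calculated relative to cultures given vehicle alone.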
# [16] = at 5.0 µM (retest, dose inferred, filed as 0.5)
# [17] = at 50.0 µM (retest, dose inferred, filed as 5.0)
compound,measurement,setting,value
CN(C)CC1CCCc2ccccc2C1=O (centres undefined),growth inhibition,[1]; at 1.2 µM,23%
same,growth inhibition,[1]; at 3.7 µM,28%
same,growth inhibition,[1]; at 11.0 µM,29%
same,growth inhibition,[1]; at 33.0 µM,76% (active)
same,growth inhibition,[1]; at 100.0 µM,95% (active)
same,growth inhibition,[2]; at 1.2 µM,-15%
same,growth inhibition,[2]; at 3.7 µM,-12%
same,growth inhibition,[2]; at 11.0 µM,12%
same,growth inhibition,[2]; at 33.0 µM,32%
same,growth inhibition,[2]; at 100.0 µM,84% (active)
same,growth inhibition,[3]; [16],13%
same,growth inhibition,[3]; [17],66%
same,growth inhibition,[3]; at 50.0 µM,70.2% (active)
same,growth inhibition,[4]; at 1.2 µM,-14%
same,growth inhibition,[4]; at 3.7 µM,7%
same,growth inhibition,[4]; at 11.0 µM,2%
same,growth inhibition,[4]; at 33.0 µM,38%
same,growth inhibition,[4]; at 100.0 µM,85% (active)
OB(O)c1ccccc1C#Cc1ccccc1B(O)O,growth inhibition,[5]; at 1.2 µM,2%
same,growth inhibition,[5]; at 3.7 µM,7%
same,growth inhibition,[5]; at 11.0 µM,24%
same,growth inhibition,[5]; at 33.0 µM,59%
same,growth inhibition,[5]; at 100.0 µM,95% (active)
same,growth inhibition,[6]; at 1.2 µM,-2%
same,growth inhibition,[6]; at 3.7 µM,0%
same,growth inhibition,[6]; at 11.0 µM,6%
same,growth inhibition,[6]; at 33.0 µM,18%
same,growth inhibition,[6]; at 100.0 µM,59%
same,growth inhibition,[7]; at 1.2 µM,0%
same,growth inhibition,[7]; at 3.7 µM,6%
same,growth inhibition,[7]; at 11.0 µM,36%
same,growth inhibition,[7]; at 33.0 µM,69%
same,growth inhibition,[7]; at 100.0 µM,85% (active)
same,growth inhibition,[8]; at 1.2 µM,7%
same,growth inhibition,[8]; at 3.7 µM,17%
same,growth inhibition,[8]; [16],12%
same,growth inhibition,[8]; at 11.0 µM,47%
same,growth inhibition,[8]; at 33.0 µM,84% (active)
same,growth inhibition,[8]; [17],79% (active)
same,growth inhibition,[8]; at 50.0 µM,61.5%
same,growth inhibition,[8]; at 100.0 µM,96% (active)
same,growth inhibition,[9]; at 1.2 µM,-6%
same,growth inhibition,[9]; at 3.7 µM,1%
same,growth inhibition,[9]; [16],5%
same,growth inhibition,[9]; at 11.0 µM,13%
same,growth inhibition,[9]; at 33.0 µM,43%
same,growth inhibition,[9]; [17],50%
same,growth inhibition,[9]; at 50.0 µM,50%
same,growth inhibition,[9]; at 100.0 µM,87% (active)
same,growth inhibition,[10]; at 1.2 µM,-1%
same,growth inhibition,[10]; at 3.7 µM,3%
same,growth inhibition,[10]; at 11.0 µM,14%
same,growth inhibition,[10]; at 33.0 µM,41%
same,growth inhibition,[10]; at 100.0 µM,97% (active)
same,growth inhibition,[11]; [16],4%
same,growth inhibition,[11]; [17],44%
same,growth inhibition,[11]; at 50.0 µM,64.2%
same,growth inhibition,[12]; at 1.2 µM,-2%
same,growth inhibition,[12]; at 3.7 µM,1%
same,growth inhibition,[12]; at 11.0 µM,13%
same,growth inhibition,[12]; at 33.0 µM,38%
same,growth inhibition,[12]; at 100.0 µM,86% (active)
same,growth inhibition,[13]; [16],9%
same,growth inhibition,[13]; [17],39%
same,growth inhibition,[13]; at 50.0 µM,70.3% (active)
same,growth inhibition,[14]; at 1.2 µM,-7%
same,growth inhibition,[14]; at 3.7 µM,-8%
same,growth inhibition,[14]; [16],-1%
same,growth inhibition,[14]; at 11.0 µM,-8%
same,growth inhibition,[14]; at 33.0 µM,8%
same,growth inhibition,[14]; [17],20%
same,growth inhibition,[14]; at 50.0 µM,58%
same,growth inhibition,[14]; at 100.0 µM,79% (active)
same,growth inhibition,[15]; at 1.2 µM,-1%
same,growth inhibition,[15]; at 3.7 µM,-3%
same,growth inhibition,[15]; at 11.0 µM,3%
same,growth inhibition,[15]; at 33.0 µM,18%
same,growth inhibition,[15]; at 100.0 µM,93% (active)
same,growth inhibition,[1]; at 1.2 µM,1%
same,growth inhibition,[1]; at 3.7 µM,1%
same,growth inhibition,[1]; at 11.0 µM,12%
same,growth inhibition,[1]; at 33.0 µM,27%
same,growth inhibition,[1]; at 100.0 µM,94% (active)
same,growth inhibition,[2]; at 1.2 µM,-1%
same,growth inhibition,[2]; at 3.7 µM,4%
same,growth inhibition,[2]; at 11.0 µM,17%
same,growth inhibition,[2]; at 33.0 µM,35%
same,growth inhibition,[2]; at 100.0 µM,91% (active)
same,growth inhibition,[3]; [16],20%
same,growth inhibition,[3]; [17],79% (active)
same,growth inhibition,[3]; at 50.0 µM,68.2%
same,growth inhibition,[4]; at 1.2 µM,-4%
same,growth inhibition,[4]; at 3.7 µM,0%
same,growth inhibition,[4]; at 11.0 µM,8%
same,growth inhibition,[4]; at 33.0 µM,40%
same,growth inhibition,[4]; at 100.0 µM,95% (active)
Cc1ccc2occ/c(=N\Nc3ccccc3)c2c1,growth inhibition,[5]; at 1.2 µM,-3%
same,growth inhibition,[5]; at 3.7 µM,-4%
same,growth inhibition,[5]; at 11.0 µM,8%
same,growth inhibition,[5]; at 33.0 µM,33%
same,growth inhibition,[5]; at 100.0 µM,39%
same,growth inhibition,[6]; at 1.2 µM,2%
same,growth inhibition,[6]; at 3.7 µM,-5%
same,growth inhibition,[6]; at 11.0 µM,4%
same,growth inhibition,[6]; at 33.0 µM,11%
same,growth inhibition,[6]; at 100.0 µM,16%
same,growth inhibition,[7]; at 1.2 µM,1%
same,growth inhibition,[7]; at 3.7 µM,-3%
same,growth inhibition,[7]; at 11.0 µM,4%
same,growth inhibition,[7]; at 33.0 µM,58%
same,growth inhibition,[7]; at 100.0 µM,55%
same,growth inhibition,[8]; at 1.2 µM,5%
same,growth inhibition,[8]; at 3.7 µM,-7%
same,growth inhibition,[8]; [16],-16%
same,growth inhibition,[8]; at 11.0 µM,6%
same,growth inhibition,[8]; at 33.0 µM,57%
same,growth inhibition,[8]; [17],31%
same,growth inhibition,[8]; at 50.0 µM,73.8% (active)
same,growth inhibition,[8]; at 100.0 µM,58%
same,growth inhibition,[9]; at 1.2 µM,-4%
same,growth inhibition,[9]; at 3.7 µM,-4%
same,growth inhibition,[9]; [16],-11%
same,growth inhibition,[9]; at 11.0 µM,-2%
same,growth inhibition,[9]; at 33.0 µM,17%
same,growth inhibition,[9]; [17],23%
same,growth inhibition,[9]; at 50.0 µM,52.7%
same,growth inhibition,[9]; at 100.0 µM,24%
same,growth inhibition,[10]; at 1.2 µM,-2%
same,growth inhibition,[10]; at 3.7 µM,-2%
same,growth inhibition,[10]; at 11.0 µM,-4%
same,growth inhibition,[10]; at 33.0 µM,39%
same,growth inhibition,[10]; at 100.0 µM,45%
same,growth inhibition,[11]; [16],-1%
same,growth inhibition,[11]; [17],70% (active)
same,growth inhibition,[11]; at 50.0 µM,82.5% (active)
same,growth inhibition,[12]; at 1.2 µM,-9%
same,growth inhibition,[12]; at 3.7 µM,-7%
same,growth inhibition,[12]; at 11.0 µM,5%
same,growth inhibition,[12]; at 33.0 µM,-1%
same,growth inhibition,[12]; at 100.0 µM,12%
same,growth inhibition,[13]; [16],-21%
same,growth inhibition,[13]; [17],-23%
same,growth inhibition,[13]; at 50.0 µM,-23.1%
same,growth inhibition,[14]; at 1.2 µM,-4%
same,growth inhibition,[14]; at 3.7 µM,-4%
same,growth inhibition,[14]; [16],-4%
same,growth inhibition,[14]; at 11.0 µM,-4%
same,growth inhibition,[14]; at 33.0 µM,64%
same,growth inhibition,[14]; [17],70% (active)
same,growth inhibition,[14]; at 50.0 µM,87.8% (active)
same,growth inhibition,[14]; at 100.0 µM,70% (active)
same,growth inhibition,[15]; at 1.2 µM,-2%
same,growth inhibition,[15]; at 3.7 µM,-4%
same,growth inhibition,[15]; at 11.0 µM,7%
same,growth inhibition,[15]; at 33.0 µM,55%
same,growth inhibition,[15]; at 100.0 µM,57%
same,growth inhibition,[1]; at 1.2 µM,-1%
same,growth inhibition,[1]; at 3.7 µM,-5%
same,growth inhibition,[1]; at 11.0 µM,-1%
same,growth inhibition,[1]; at 33.0 µM,59%
same,growth inhibition,[1]; at 100.0 µM,63%
same,growth inhibition,[2]; at 1.2 µM,-1%
same,growth inhibition,[2]; at 3.7 µM,-4%
same,growth inhibition,[2]; at 11.0 µM,4%
same,growth inhibition,[2]; at 33.0 µM,53%
same,growth inhibition,[2]; at 100.0 µM,57%
same,growth inhibition,[3]; [16],-5%
same,growth inhibition,[3]; [17],52%
same,growth inhibition,[3]; at 50.0 µM,68.3%
same,growth inhibition,[4]; at 1.2 µM,-2%
same,growth inhibition,[4]; at 3.7 µM,-1%
same,growth inhibition,[4]; at 11.0 µM,7%
same,growth inhibition,[4]; at 33.0 µM,62%
same,growth inhibition,[4]; at 100.0 µM,64%
